# Assay outcomes: PubChem, National Center for Advancing Translational Sciences (NCATS)
# Glioma ERSR ind: ER stress response induction in glioma | U87-MG GRP78 promoter luciferase reporter, 16 h | Potency, µM, without a hit: top-dose activation, hits mostly activators | 0.02% of 420,000 active | AID 602332; note: series mostly up to about 76 µM; % of control where 0% means no effect; nearly all actives have a fitted effect of over 35% in size
#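 Stably transfected U87-MG glioma cells carrying a GRP78-based luciferase sensor; 16 h compound incubation. Luminescence end-point read 10 min after Bright-Glo addition at room temperature.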
# VDR inhibitor: vitamin D3 receptor (human) inhibition. P11473. VDR-SRC2-3 peptide fluorescence polarization, 2 h. Potency, µM, for inactives: max response, negative = inhibition, usual class: inhibitors. 0.93% of 400,000 active. AID 504847; note: % is set by controls: 0 for no effect and ±100 for the full control effect
#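 Fluorescence polarization assay of small-molecule disruption of VDR binding to coregulator peptide SRC2-3. Compounds and controls pin-transferred, then read after 2 h incubation at ambient room temperature.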
# Sfp PPTase inh: blocks B. subtilis Sfp PPTase activity; Q9F4F7; Biochemical Sfp PPTase activity, qHTS; Potency, µM, without a hit: largest response in the series, negative = inhibition, usual class: inhibitors; 3.5% of 310,000 active; AID 1490;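 note: the enzyme is Sfp with the accession as filed and its product quenches rhodamine fluorescence; 0% = enzyme reaction without inhibitor and -100% = no enzyme wells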
#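 Step 1, compound plus 15 nM Sfp-PPTase, 15 min, room temperature. Step 2, add rhodamine-CoA (5 uM) and BHQ-2-YbbR (12.5 uM). Step 3, read 525/598 nm fluorescence at 0 and 30 min.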
# 12-LOX inh: blocks human arachidonate 12S-lipoxygenase | P18054 | purified 12hLO, xylenol orange hydroperoxide absorbance | Potency, µM (top dose mostly 108 µM), for inactives: top-dose activity change, negative = inhibition, actives largely listed as inhibitors | 1.1% of 580,000 active | AID 1671190; note: % is set by controls: 0 for no effect and ±100 for the full control effect
#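 Purified human 12hLO (150 nM final) in 25 mM Hepes, 0.01% Triton X-100, pH 7.0 was preincubated 15 min at room temperature with compound. Then 40 uM arachidonic acid was added, 30 min. Hydroperoxide was read by Fe-XO absorbance ratio 573/405 nm.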
# G9a inh: G9a (human) methyltransferase inhibition; G9a H3K9 monomethylation, AlphaScreen, 2 h; Q96KQ7; AID 504332; Potency, µM (series often up to 102 µM), for the others: top-dose activity, negative = inhibition, most hits filed as inhibitors; 8.8% of 350,000 active; note: % is set by controls: 0 for no effect and ±100 for the full control effect; nearly all actives have a fitted effect of over 75% in size
# Target sequence (Q96KQ7 913-1193 limits assumed): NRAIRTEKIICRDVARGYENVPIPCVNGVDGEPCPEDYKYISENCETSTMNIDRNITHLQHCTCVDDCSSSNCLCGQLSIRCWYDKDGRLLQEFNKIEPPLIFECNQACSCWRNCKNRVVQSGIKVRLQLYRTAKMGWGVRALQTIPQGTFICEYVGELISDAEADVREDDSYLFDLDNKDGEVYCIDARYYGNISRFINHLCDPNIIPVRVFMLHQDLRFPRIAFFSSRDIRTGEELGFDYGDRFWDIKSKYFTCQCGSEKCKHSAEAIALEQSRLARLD
#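 Using a bead-based AlphaScreen, monomethylated H3K9 product from 2 h room-temperature reactions (G9a 20 nM, peptide 500 nM, SAM 20 uM) was detected with 0.5 ug/mL rabbit anti-H3K9me1 antibody.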
# * marks the source's active call; other numbers are inactive results; i = inactive; ? = inconclusive; . = not tested or not shown; ! = not active in a repeat; [ ] = another dose, or the depositor's remark. The entries come from a sample that favours hits as a whole. Calls come from the whole dose curve; as a rule, active = well fitted curve in the direction sought with a large enough effect; inconclusive = small, poorly fitted or top-dose-only effect, or another doubt; inactive = no such curve, though single readings can be large; an effect the other way counts as inactive or inconclusive. Potency is the fitted concentration of half-maximal effect.
SMILES,Glioma ERSR ind,VDR inhibitor,Sfp PPTase inh,12-LOX inh,G9a inh
O=C1c2ccccc2N2C(=O)CCC2(C(=O)Nc2ccc(F)c(F)c2)N1Cc1ccccc1 (stereo not given),.,.,.,11.6%,.
Cc1cccc(C2CN(C)CCc3c2cc(O)c(O)c3Cl)c1 (stereo not given),-5.8%,-1.0%,.,-28.1%,23.8µM*
CC1CCc2c(sc(NC(=O)C3CCCO3)c2C#N)C1 (stereo not given),-0.2%,-24.4%,6.6%,-14.2%,-1.1%
Cc1sc(-c2ccccc2)nc1-c1ccccc1,.,.,.,-32.4%,.
CCOc1ccc(C(=S)NC2CCCCC2)cc1OC,1.3%,50.1µM*,44.7µM*,22.4µM*,12.6µM*
Cc1cccc(C(=O)OCc2nc(N)c3ccccc3n2)c1,.,.,.,1.4%,.
COc1ccc(CCNC(=O)CSc2ccsc2[N+](=O)[O-])cc1OC,-1.9%,-15.7%,10.8%,-13.8%,-32.9%
Cc1ccc(C2C(C#N)=C(N)SC(N)=C2C#N)c(C)c1,5.1%,-29.9%,79.4µM*,.,?
CN(C)c1cccc(C(=O)NNC(=O)c2ccc(Cl)cc2)c1,.,.,.,2.3%,.
CC(Oc1ccc(Cl)cc1)C(=O)NNC(=S)NC(=O)c1ccco1 (stereo not given),1.9%,-28.0%,-4.6%,44.7µM*,11.2µM*
Clc1cc(Cl)c(OCC#CI)cc1Cl,-11.5%,2.82µM*,79.4µM*,.,-5.6%[12.7 µM]
Cc1cccc(/C=C(\C#N)C(=O)Nc2ccccn2)c1,4.6%,-4.3%,10.8%,?,44.7µM*
COc1ccc(OC)c(NC(=O)CN(C)S(=O)(=O)c2ccc3[nH]c4c(c3c2)CCCC4)c1,-4.0%,10.5%,.,-13.7%,12.6µM*
NS(=O)(=O)c1ccc(N/N=C/c2ccc(Cl)cc2Cl)c([N+](=O)[O-])c1,.,.,.,75.0%,.
Cc1n[nH]c(C)c1NC(=O)CN1CCN(S(=O)(=O)c2ccc(C(F)(F)F)cc2)CC1,1.3%,-12.3%,.,-69.0%,.
Cc1onc(-c2ccccc2Cl)c1C(=O)O/N=C(\N)c1ccccc1,-3.8%,-3.2%,11.7%,18.8%,47.4%
CCOc1ccc(-n2nc3ccc(NC(=O)CC)cc3n2)cc1,-5.4%,0.1%,-1.4%,32.5%,35.5µM*
COc1ccc(-c2ccc(/C=N/NC(=O)Cc3nnc(N)s3)o2)cc1Cl,0.3%,-19.4%,?,358.0%,20µM*
COc1ccc(S(=O)(=O)NC[C@@H]2C=C(C)[C@H](CC(=O)N(C)Cc3cccnc3)C[C@H]2C(C)C)cc1,.,.,.,6.1%,.
O=C(OCc1nc2ccccc2o1)c1cccc(O)c1,.,.,.,113.5%,.
O=C1c2cccc3cccc(c23)C(=O)N1/N=C/c1ccc(O)cc1O,-4.4%,-8.0%,26.6%,0.5%,7.7%[59 µM]
COc1ccc(-n2c(CN3CCC(C(N)=O)CC3)nc3ccc([N+](=O)[O-])cc3c2=O)c(OC)c1,-0.7%,-5.3%,3.8%,14.5%,56.2µM*
Cc1ccc(OCc2n[nH]c(=S)n2C2CCCCC2)cc1,0.5%,-5.1%,9.4%,?,1.12µM*
O=C(COc1ccccc1)Nc1sc2c(c1C(=O)NCc1cccnc1)CCCC2,2.0%,-7.1%,-25.3%,?,-4.6%[59 µM]
COc1ccccc1NC(=O)c1ccc(SCC(=O)NCc2ccccc2Cl)c([N+](=O)[O-])c1,-6.3%,-14.9%,-21.6%,-1.2%,-40.3%
SMILES,Glioma ERSR ind,VDR inhibitor,Sfp PPTase inh,12-LOX inh,G9a inh
Cc1cccc(C)c1NC(=O)C1c2ccccc2OCC(=O)N1Cc1ccccc1 (stereo not given),.,.,.,-12.8%,.
CCOC(=O)c1c(/N=C/c2cc([N+](=O)[O-])ccc2O)sc(C)c1C,-2.6%,4.8%,39.8µM*,35.5µM*,?
COc1cc(-c2ccc(C)cc2)nc2ccc(C(=O)NCC(C)O)cc12 (stereo not given),.,.,.,34.7%,.
CCCCn1c(N)c(N(CC)C(=O)CSCc2c(C)noc2C)c(=O)[nH]c1=O,-2.9%,15.5%,13.2%,1.7%,44.7µM*
COc1ccc(OCCOC(=O)CNC(=O)c2cccc(C)c2)cc1,-2.2%,-5.1%,.,-15.2%,50.1µM*
CCOc1ccc2cc(C(=O)O)[nH]c2c1,.,.,.,-2.6%,.
N=C(N)SCc1nc2ccccn2c1Br,-4.9%,-14.2%,4.4%,2.3%,-5.0%[59 µM]
COc1ccc(CN(C)Cc2cc(=O)oc3c(C)c(C)ccc23)cc1,.,.,.,-26.9%,.
CC(CCc1ccccc1)NC(=O)c1cccnc1Cl (stereo not given),.,.,.,-29.7%,.
Cc1nnc(NC(=O)CCc2ncc(-c3ccccc3)o2)s1,.,.,.,-22.9%,.
